Of roughly 7,900 targets only a part is listed; those with a hit were picked by preference. About 0.6% of all pairs of compound and target were hits.
Columns and labels:
Assay in all cases: log2 fold change, soluble protein after heating vs DMSO (PISA); higher = thermal stabilisation; K562 cells, 10 uM, 30 min; active = over 0.2 and 3.5 SD of the protein, either way, in both replicates (recomputed)
[1] = compound: CC1=C(C=C(C=C1)NC(=O)C2=CC(=CC=C2)C(C)(C)C#N)NC3=CC4=C(C=C3)N=CN(C4=O)C
Outline: (§1)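 Values are thermal stability changes relative to control samples and are taken from duplicates. They are stated as log2 fold changes. Before quantification by TMTpro 16plex LC-MS/MS with equalised channel sums, K562 cells at 2×10^6 cells/mL were treated with 10 μM compound for 30 min, heated in aliquots for 3 min across 48°C-58°C, pooled, extracted in PBS with 0.5% NP-40 at 4°C, and centrifuged at 21,000xg for 90 min to give the soluble supernatant.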

[2] = compound: CC1=C(C=C(C=C1)NC(=O)C2=CC(=CC=C2)N(C)C)NC(=O)C3=CC=C(C=C3)O
Outline: as §1

[3] = compound: CC1=CC=C(C=C1)SC2=C3C=C(SC3=CN=C2)C(=O)N
Outline: as §1

[4] = compound: CC1=NC(=CC=C1)C2=C(N=C(N2)C(C)(C)C)C3=CC4=NC=CN=C4C=C3
Outline: as §1

Nexturastat A = compound: CCCCN(Cc1ccc(C(=O)NO)cc1)C(=O)Nc1ccccc1 [Nexturastat A]
Outline: as §1

vemurafenib = compound: CCCS(=O)(=O)Nc1ccc(F)c(C(=O)c2c[nH]c3ncc(-c4ccc(Cl)cc4)cc23)c1F [vemurafenib]
Outline: as §1

[5] = compound: CCCS(=O)(=O)Nc1ccc(F)c(C(=O)c2c[nH]c3ncc(Cl)cc23)c1F
Outline: as §1

[6] = compound: CCCc1cc(C)[nH]c(=O)c1CNC(=O)c1cc(-c2ccnc(N3CCN(C)CC3)c2)cc2c1cnn2C(C)C
Outline: as §1

givinostat = compound: CCN(CC)Cc1ccc2cc(COC(=O)Nc3ccc(C(=O)NO)cc3)ccc2c1 [givinostat]
Outline: as §1

barasertib = compound: CCN(CCCOc1ccc2c(Nc3cc(CC(=O)Nc4cccc(F)c4)[nH]n3)ncnc2c1)CCOP(=O)(O)O [barasertib]
Outline: as §1

[7] = compound: CC[C@@H]1C(=O)N(C)c2cnc(Nc3ccc(C(=O)NC4CCN(C)CC4)cc3OC)nc2N1C1CCCC1
Outline: as §1

volasertib = compound: CC[C@@H]1C(=O)N(C)c2cnc(Nc3ccc(C(=O)N[C@H]4CC[C@H](N5CCN(CC6CC6)CC5)CC4)cc3OC)nc2N1C(C)C [volasertib]
Outline: as §1

[8] = compound: CC[C@H](C)N1C=C(C2=C(C=C(C=C21)C3=CN=C(C=C3)N4CCNCC4)C(=O)NCC5=C(C=C(NC5=O)C)C)C
Outline: as §1

epoxomicin = compound: CC[C@H](C)[C@@H](C(=O)N[C@@H]([C@@H](C)O)C(=O)N[C@@H](CC(C)C)C(=O)[C@]1(CO1)C)NC(=O)[C@H]([C@@H](C)CC)N(C)C(=O)C [epoxomicin]
Outline: as §1

[9] = compound: CCn1c(C(=O)N(C2CC2)C2CC2)cc2c3c(ncn3C)c(Nc3cc(C)n(C)n3)nc21
Outline: as §1

[10] = compound: CCn1cc(-c2ccnc3[nH]c(-c4cccc(CN(C)C)c4)cc23)c(-c2ccc(NC(=O)N(C)C)cc2)n1
Outline: as §1

[11] = compound: CN(C)CC(=O)Nc1ccc2[nH]c(=O)c3ccccc3c2c1
Outline: as §1

rosiglitazone = compound: CN(CCOC1=CC=C(C=C1)C[C@H]2C(=O)NC(=O)S2)C3=CC=CC=N3 (racemic) [rosiglitazone]
Outline: as §1

[12] = compound: CN1C2=C(C3=C1C(=O)N(N=C3)CC4=CC(=CC=C4)N)SC(=C2)S(=O)C
Outline: as §1

[13] = compound: CN1CCC(CNc2ccc3ncc(-c4cccc(OC(F)(F)F)c4)n3n2)CC1
Outline: as §1

Measured: log2 fold change

MRPS2 (UniProt Q9Y399)
inactive: [1] 0.075 | [2] -0.049 | [3] -0.018 | [4] 0.029 | Nexturastat A 0.049 | vemurafenib 0.126 | [5] 0.041 | [6] -0.084 | givinostat -0.044 | barasertib -0.031 | [7] -0.048 | volasertib 0.037 | [8] 0.053 | epoxomicin 0.02 | [9] -0.01 | [10] -0.045 | [11] 0.031 | rosiglitazone -0.003 | [12] 0.016 | [13] 0.044

MRPS27 isoform 2 (UniProt Q92552)
inactive: [1] 0.037 | [2] -0.022 | [3] 0.006 | [4] 0.039 | Nexturastat A 0.151 | vemurafenib 0.064 | [5] 0.035 | [6] 0.051 | givinostat 0.055 | barasertib -0.016 | [7] -0.02 | volasertib -0.041 | [8] 0.132 | epoxomicin 0.052 | [9] -0.033 | [10] -0.046 | [11] 0.019 | rosiglitazone 0.05 | [12] 0.047 | [13] -0.001

NAA38 isoform 2 (UniProt Q9BRA0)
Chain of UniProt Q9BRA0 (Q9BRA0 whole entry, looked up): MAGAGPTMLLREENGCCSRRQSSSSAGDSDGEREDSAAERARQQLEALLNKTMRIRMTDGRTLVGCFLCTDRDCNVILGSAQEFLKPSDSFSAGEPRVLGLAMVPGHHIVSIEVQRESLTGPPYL
inactive: [1] 0.018 | [2] 0.041 | [3] 0.018 | [4] -0.044 | Nexturastat A 0.052 | vemurafenib 0.094 | [5] 0.042 | [6] -0.129 | givinostat 0.066 | barasertib -0.025 | [7] -0.045 | volasertib -0.017 | [8] -0.025 | epoxomicin 0.029 | [10] -0.127 | [11] -0.026 | rosiglitazone 0.017 | [12] -0.095 | [13] 0.064
active: [9] 0.265

MON2 isoform 5 (UniProt Q7Z3U7)
inactive: [1] -0.002 | [2] -0.009 | [3] -0.036 | [4] 0.018 | Nexturastat A 0 | vemurafenib 0.017 | [5] 0.085 | [6] 0.046 | givinostat 0.029 | barasertib 0.039 | [7] -0.125 | [8] 0.06 | epoxomicin 0.023 | [9] 0 | [10] -0.028 | [11] 0.031 | rosiglitazone 0.062 | [12] -0.064 | [13] -0.158
active: volasertib -0.377

NUMB (UniProt P49757)
Chain of UniProt P49757 (P49757 whole entry, looked up): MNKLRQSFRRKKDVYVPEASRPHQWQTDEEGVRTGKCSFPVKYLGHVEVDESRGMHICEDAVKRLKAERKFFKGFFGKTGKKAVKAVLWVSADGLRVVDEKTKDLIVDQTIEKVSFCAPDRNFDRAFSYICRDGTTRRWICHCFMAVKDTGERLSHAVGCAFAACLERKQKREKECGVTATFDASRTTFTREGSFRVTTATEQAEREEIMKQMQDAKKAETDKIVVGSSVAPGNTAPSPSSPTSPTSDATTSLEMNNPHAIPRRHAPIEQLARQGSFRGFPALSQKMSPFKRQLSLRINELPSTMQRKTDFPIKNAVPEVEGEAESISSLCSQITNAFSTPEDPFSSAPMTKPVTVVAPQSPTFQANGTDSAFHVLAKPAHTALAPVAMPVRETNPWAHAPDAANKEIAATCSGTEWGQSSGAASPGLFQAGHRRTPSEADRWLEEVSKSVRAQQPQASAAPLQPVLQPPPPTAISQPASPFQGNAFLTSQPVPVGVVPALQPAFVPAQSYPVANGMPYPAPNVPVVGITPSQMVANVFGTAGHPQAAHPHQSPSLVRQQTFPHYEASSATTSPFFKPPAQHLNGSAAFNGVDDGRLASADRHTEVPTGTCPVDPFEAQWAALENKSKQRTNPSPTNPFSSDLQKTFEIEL
inactive: [1] -0.006 | [2] 0.018 | [3] -0.067 | [4] -0.046 | Nexturastat A 0.09 | vemurafenib 0.026 | [5] -0.002 | [6] 0.004 | givinostat 0.02 | barasertib -0.01 | [7] -0.017 | volasertib 0.057 | [8] 0.02 | epoxomicin -0.013 | [9] 0.009 | [10] -0.045 | [11] -0.024 | rosiglitazone 0.053 | [12] -0.007 | [13] -0.202

OXA1L (UniProt Q15070)
active: [13] -0.221
inactive: [1] -0.013 | [2] 0.01 | [3] 0.02 | [4] 0.01 | Nexturastat A -0.021 | vemurafenib 0.022 | [5] -0.013 | [6] -0.049 | givinostat 0.003 | barasertib -0.012 | [7] -0.067 | volasertib -0.014 | [8] -0.015 | epoxomicin -0.046 | [9] 0.013 | [10] -0.012 | [11] -0.019 | rosiglitazone 0.016 | [12] -0.027

MRPS24 (UniProt Q96EL2)
inactive: [1] -0.01 | [2] -0.037 | [3] 0.047 | [4] -0.003 | Nexturastat A 0.095 | vemurafenib -0.065 | [5] 0.057 | [6] -0.016 | givinostat -0.035 | barasertib -0.024 | [7] -0.004 | volasertib 0.121 | [8] 0.126 | epoxomicin -0.067 | [9] -0.031 | [10] -0.095 | [11] 0 | rosiglitazone -0.026 | [12] -0.004 | [13] 0.07

MT-ATP6 (UniProt P00846)
Chain of UniProt P00846 (P00846 whole entry, looked up): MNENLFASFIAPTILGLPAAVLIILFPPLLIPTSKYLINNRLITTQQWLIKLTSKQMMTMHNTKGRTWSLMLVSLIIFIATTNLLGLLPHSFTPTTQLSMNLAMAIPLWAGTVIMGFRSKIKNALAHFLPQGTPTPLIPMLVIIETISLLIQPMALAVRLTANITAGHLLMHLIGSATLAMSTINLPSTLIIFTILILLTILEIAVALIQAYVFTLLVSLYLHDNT
inactive: [1] -0.009 | [2] 0.041 | [3] 0.008 | [4] 0.026 | Nexturastat A -0.133 | vemurafenib -0.159 | [5] -0.043 | [6] -0.014 | givinostat -0.074 | barasertib 0.567 | [7] 0.043 | volasertib -0.091 | [8] -0.057 | epoxomicin 0.105 | [9] -0.053 | [10] -0.152 | [11] -0.095 | rosiglitazone 0.502 | [12] -0.239 | [13] -0.16

MRPL47 (UniProt Q9HD33)
inactive: [1] 0.035 | [2] -0.045 | [3] -0.03 | [4] -0.078 | Nexturastat A 0.139 | vemurafenib -0.117 | [5] -0.097 | [6] 0.073 | givinostat 0.052 | barasertib -0.047 | [7] 0.094 | volasertib -0.038 | [8] 0.044 | epoxomicin 0.061 | [9] -0.021 | [10] 0.235 | [11] -0.036 | rosiglitazone -0.027 | [12] 0.071 | [13] -0.325

OXR1 (UniProt Q8N573)
Chain of UniProt Q8N573 (Q8N573 whole entry, looked up): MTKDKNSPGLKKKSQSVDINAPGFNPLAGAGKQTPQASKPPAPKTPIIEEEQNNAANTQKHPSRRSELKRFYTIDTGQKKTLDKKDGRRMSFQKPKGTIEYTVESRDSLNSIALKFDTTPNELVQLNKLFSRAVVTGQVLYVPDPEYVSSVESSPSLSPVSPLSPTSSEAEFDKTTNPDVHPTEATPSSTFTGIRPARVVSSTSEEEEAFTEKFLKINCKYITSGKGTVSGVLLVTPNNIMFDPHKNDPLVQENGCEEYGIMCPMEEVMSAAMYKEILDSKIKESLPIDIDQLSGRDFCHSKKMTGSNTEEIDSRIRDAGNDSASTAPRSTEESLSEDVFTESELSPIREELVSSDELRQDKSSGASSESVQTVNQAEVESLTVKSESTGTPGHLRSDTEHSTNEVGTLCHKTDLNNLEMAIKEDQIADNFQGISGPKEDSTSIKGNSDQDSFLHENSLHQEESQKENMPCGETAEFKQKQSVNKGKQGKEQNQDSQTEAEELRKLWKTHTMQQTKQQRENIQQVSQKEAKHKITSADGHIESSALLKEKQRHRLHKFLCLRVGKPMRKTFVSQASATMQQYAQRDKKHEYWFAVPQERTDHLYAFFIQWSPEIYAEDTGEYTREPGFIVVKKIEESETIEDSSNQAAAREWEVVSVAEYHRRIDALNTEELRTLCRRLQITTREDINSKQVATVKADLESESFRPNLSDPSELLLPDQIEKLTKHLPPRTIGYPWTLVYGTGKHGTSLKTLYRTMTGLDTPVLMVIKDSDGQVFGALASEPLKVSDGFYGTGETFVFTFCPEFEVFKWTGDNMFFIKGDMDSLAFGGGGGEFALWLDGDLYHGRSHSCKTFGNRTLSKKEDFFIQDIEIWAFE
active: [13] -0.257
inactive: [1] 0.005 | [2] -0.003 | [3] 0.005 | [4] 0.052 | Nexturastat A -0.025 | vemurafenib 0.023 | [5] -0.013 | [6] -0.062 | givinostat 0.012 | barasertib 0.027 | [7] -0.052 | volasertib -0.071 | [8] 0.035 | epoxomicin -0.013 | [9] 0.006 | [10] 0.026 | [11] 0.062 | rosiglitazone 0.005 | [12] -0.033

OSBP (UniProt P22059)
Chain of UniProt P22059 (P22059 whole entry, looked up): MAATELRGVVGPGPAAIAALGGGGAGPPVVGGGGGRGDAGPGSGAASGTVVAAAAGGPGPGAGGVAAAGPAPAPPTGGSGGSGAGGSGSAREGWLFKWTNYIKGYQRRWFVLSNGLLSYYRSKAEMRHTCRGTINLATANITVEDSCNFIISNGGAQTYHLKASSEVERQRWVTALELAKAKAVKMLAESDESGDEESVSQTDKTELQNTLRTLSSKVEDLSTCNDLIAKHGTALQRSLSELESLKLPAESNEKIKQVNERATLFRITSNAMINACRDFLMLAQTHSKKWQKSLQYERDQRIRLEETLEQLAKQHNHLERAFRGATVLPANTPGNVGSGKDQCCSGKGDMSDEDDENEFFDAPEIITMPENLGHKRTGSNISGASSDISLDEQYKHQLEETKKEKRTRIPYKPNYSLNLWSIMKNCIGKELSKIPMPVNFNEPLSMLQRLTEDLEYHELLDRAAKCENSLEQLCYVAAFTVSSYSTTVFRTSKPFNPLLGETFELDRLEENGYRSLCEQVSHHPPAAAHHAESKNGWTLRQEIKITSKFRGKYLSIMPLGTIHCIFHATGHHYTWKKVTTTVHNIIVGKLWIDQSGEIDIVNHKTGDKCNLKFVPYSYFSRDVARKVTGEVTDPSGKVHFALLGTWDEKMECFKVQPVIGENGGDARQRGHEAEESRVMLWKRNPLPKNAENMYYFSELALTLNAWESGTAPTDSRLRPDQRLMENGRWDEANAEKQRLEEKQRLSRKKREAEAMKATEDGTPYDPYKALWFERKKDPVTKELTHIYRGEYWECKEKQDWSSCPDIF
active: volasertib 0.377
inactive: [1] 0.098 | [2] -0.011 | [3] -0.028 | [4] 0.022 | Nexturastat A -0.073 | vemurafenib 0.015 | [5] 0.027 | [6] -0.003 | givinostat -0.052 | barasertib -0.001 | [7] 0.056 | [8] 0.032 | epoxomicin 0.053 | [9] -0.101 | [10] -0.087 | [11] 0.013 | rosiglitazone 0.038 | [12] -0.064 | [13] 0.061

NARS2 (UniProt Q96I59)
Chain of UniProt Q96I59 (Q96I59 whole entry, looked up): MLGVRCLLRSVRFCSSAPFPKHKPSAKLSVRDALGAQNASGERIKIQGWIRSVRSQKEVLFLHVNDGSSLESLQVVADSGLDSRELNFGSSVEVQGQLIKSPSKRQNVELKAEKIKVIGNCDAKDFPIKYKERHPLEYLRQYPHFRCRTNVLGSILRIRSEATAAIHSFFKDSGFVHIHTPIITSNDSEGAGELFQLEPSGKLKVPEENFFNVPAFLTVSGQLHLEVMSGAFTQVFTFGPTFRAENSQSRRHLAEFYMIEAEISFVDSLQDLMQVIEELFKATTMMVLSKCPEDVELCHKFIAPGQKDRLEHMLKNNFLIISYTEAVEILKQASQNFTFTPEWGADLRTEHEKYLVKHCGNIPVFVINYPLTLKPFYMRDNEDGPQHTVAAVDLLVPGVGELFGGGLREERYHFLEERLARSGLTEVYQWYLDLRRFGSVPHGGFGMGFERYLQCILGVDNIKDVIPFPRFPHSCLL
inactive: [1] -0.016 | [2] 0.002 | [3] -0.011 | [4] 0.019 | Nexturastat A -0.071 | vemurafenib -0.01 | [5] 0.038 | [6] -0.033 | givinostat -0.076 | barasertib 0.002 | [7] -0.021 | volasertib -0.043 | [8] 0.045 | epoxomicin 0.048 | [9] 0.034 | [10] -0.055 | [11] 0.001 | rosiglitazone 0.026 | [12] -0.034 | [13] -0.182

MT-ND4 (UniProt P03905)
Chain of UniProt P03905 (P03905 whole entry, looked up): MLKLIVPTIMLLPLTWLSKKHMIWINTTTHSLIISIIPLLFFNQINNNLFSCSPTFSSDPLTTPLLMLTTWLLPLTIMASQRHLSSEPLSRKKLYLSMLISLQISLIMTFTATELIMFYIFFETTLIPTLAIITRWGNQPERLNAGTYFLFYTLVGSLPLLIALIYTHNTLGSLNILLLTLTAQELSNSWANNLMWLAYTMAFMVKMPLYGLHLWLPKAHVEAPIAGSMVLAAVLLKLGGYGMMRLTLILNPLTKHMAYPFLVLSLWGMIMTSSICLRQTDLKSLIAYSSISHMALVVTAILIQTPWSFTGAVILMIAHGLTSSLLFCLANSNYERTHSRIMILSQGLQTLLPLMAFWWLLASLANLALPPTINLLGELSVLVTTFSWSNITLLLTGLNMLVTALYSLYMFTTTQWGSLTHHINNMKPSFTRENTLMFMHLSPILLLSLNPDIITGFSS
active: [10] 0.391
inactive: [1] -0.064 | [2] 0.067 | [3] 0.015 | [4] 0.048 | Nexturastat A -0.155 | vemurafenib 0.004 | [5] 0.016 | [6] 0.014 | givinostat 0.058 | barasertib 0.156 | [7] 0 | volasertib -0.102 | [8] -0.028 | epoxomicin 0 | [9] -0.071 | [11] -0.025 | rosiglitazone 0.159 | [12] -0.065 | [13] 0.029

NDUFA4 (UniProt O00483)
Chain of UniProt O00483 (O00483 whole entry, looked up): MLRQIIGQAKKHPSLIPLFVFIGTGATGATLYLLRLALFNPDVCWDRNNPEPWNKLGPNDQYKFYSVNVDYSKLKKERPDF
inactive: [1] 0.046 | [2] -0.069 | [3] -0.003 | [4] 0.049 | Nexturastat A -0.033 | vemurafenib 0.002 | [5] 0.018 | [6] -0.023 | givinostat -0.099 | barasertib 0.044 | [7] 0.033 | volasertib 0.042 | [8] -0.019 | [9] 0.09 | [10] 0.019 | [11] -0.039 | rosiglitazone -0.026 | [12] 0.018 | [13] 0.101
active: epoxomicin 0.369

NUP85 (UniProt Q9BW27)
Chain of UniProt Q9BW27 (Q9BW27 whole entry, looked up): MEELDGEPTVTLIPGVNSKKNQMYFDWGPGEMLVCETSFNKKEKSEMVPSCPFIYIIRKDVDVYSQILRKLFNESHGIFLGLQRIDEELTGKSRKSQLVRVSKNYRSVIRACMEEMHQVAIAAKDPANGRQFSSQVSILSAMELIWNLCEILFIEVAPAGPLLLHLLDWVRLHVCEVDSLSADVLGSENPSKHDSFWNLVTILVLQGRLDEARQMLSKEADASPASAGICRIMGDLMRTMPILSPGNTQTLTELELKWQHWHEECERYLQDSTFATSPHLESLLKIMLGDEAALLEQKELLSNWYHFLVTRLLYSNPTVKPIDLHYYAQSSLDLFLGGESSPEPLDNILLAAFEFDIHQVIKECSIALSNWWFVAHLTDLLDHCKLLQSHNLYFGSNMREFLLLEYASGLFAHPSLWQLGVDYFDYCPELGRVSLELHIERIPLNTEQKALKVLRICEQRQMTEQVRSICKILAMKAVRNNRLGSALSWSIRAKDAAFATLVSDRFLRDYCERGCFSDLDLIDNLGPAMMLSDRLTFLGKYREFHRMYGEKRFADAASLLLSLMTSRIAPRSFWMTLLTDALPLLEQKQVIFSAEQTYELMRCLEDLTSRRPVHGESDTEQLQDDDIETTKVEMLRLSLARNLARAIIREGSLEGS
inactive: [1] -0.02 | [2] 0.025 | [3] 0.102 | [4] -0.001 | Nexturastat A -0.041 | vemurafenib 0.01 | [5] 0.019 | [6] -0.02 | givinostat 0.015 | barasertib 0.017 | [7] -0.158 | [8] -0.008 | epoxomicin 0.022 | [9] -0.024 | [10] -0.01 | [11] -0.004 | rosiglitazone 0.019 | [12] -0.038 | [13] -0.045
active: volasertib -0.561

MNAT1 (UniProt P51948)
Chain of UniProt P51948 (P51948 whole entry, looked up): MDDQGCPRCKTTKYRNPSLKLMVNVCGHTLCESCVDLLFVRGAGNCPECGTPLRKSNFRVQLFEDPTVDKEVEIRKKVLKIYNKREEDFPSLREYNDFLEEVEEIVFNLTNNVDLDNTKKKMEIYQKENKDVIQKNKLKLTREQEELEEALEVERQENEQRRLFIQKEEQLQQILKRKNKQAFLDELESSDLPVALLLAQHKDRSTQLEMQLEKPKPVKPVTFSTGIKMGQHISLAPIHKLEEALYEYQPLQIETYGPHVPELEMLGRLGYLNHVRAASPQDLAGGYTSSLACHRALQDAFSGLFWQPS
inactive: [1] 0.004 | [2] -0.006 | [3] 0.001 | [4] 0.001 | Nexturastat A 0.043 | vemurafenib -0.006 | [5] 0.039 | [6] -0.037 | givinostat 0.069 | barasertib -0.003 | [7] 0.029 | volasertib -0.027 | [8] -0.029 | epoxomicin -0.057 | [9] -0.006 | [10] 0.015 | [11] 0.032 | rosiglitazone -0.027 | [12] -0.011 | [13] 0.015
